# Measurements: PubChem BioAssay (NCATS)
# Records with an inconclusive call do not appear. Values without a mark were called inactive. Active and inactive are the calls of the source. Calls follow the shape of the dose curve; as a rule, active = well fitted inhibition curve with a large enough effect; inconclusive = small, poorly fitted or top-dose-only effect; inactive = flat fitted curve, though single readings scatter.
# Key:
# [1] = test system: CRL-7250; test: Cytotoxic Profiling of Annotated Libraries Using Quantitative High-Throughput Screening (AID 1296008); conditions: Five cell lines viability, CellTiter-Glo ATP luminescence, 48-72 h; max response: hits give low values; also: potency is read from the fitted curve at half-maximal effect; as to max response: % is scaled to controls: 0 for no effect and ±100 for the full control effect
# Outline: (§1)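 Compounds were pin-transferred onto cells and incubated 48 or 72 hr at 37 degree Celsius, 95% humidity. CellTiter-Glo was added, plates sat 10 min at room temperature, then ATP-coupled luminescence was imaged as the viability read-out.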
# [2] = test system: HEK293; test: as above; conditions: Five cell lines viability, CellTiter-Glo ATP luminescence, 48-72 h; max response: hits give low values
# Outline: as §1
# [3] = test system: HaCat; test: as above; conditions: Five cell lines viability, CellTiter-Glo ATP luminescence, 48-72 h; max response: hits give low values
# Outline: as §1
# [4] = test system: KB-3-1; test: as above; conditions: Five cell lines viability, CellTiter-Glo ATP luminescence, 48-72 h; max response: hits give low values
# Outline: as §1
# [5] = test system: HACAT; test: qHTS assay to identify novel small-molecules to repurpose for Merkel cell carcinoma treatment (AID 1296009); conditions: MCC and control cell lines, CellTiter-Glo viability, 72 h; series mostly up to 44.8 µM
# Outline: (§2)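 Luminescence from CellTiter-Glo, read 10 min after addition at room temperature, reported viability following a 72 hr, 37 degree celsius treatment with NPC or MIPE compounds in titration; values normalized to plate controls.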
# [6] = test system: NIH3T3; test: Cytotoxic Profiling of Annotated Libraries Using Quantitative High-Throughput Screening (AID 1296008); conditions: Five cell lines viability, CellTiter-Glo ATP luminescence, 48-72 h; max response: hits give low values; also: potency is read from the fitted curve at half-maximal effect; as to max response: % is scaled to controls: 0 for no effect and ±100 for the full control effect
# Outline: as §1
# [7] = test system: HEK293T; test: qHTS assay to identify novel small-molecules to repurpose for Merkel cell carcinoma treatment (AID 1296009); conditions: MCC and control cell lines, CellTiter-Glo viability, 72 h; at 44.8 µM (top of the series) unless noted
# Outline: as §2
# Also: nearly all actives have a fitted effect of over 60% in size.
structure (smiles),measurement,setting,value
Cc1nc2ccc(Oc3ccc(F)cc3)cc2c(=O)n1C[C@H]1CCCN(C(C)C)C1,max response,[1],-2.55%
same,max response,[2],-15.9%
same,outcome,[3],inactive
same,max response,[4],5.64%
same,Potency,[5],inactive
Cc1noc(=O)c2ccc(NC(=O)C(O)(CC(C)(C)c3cccc4c3OCC4)C(F)(F)F)cc12 (stereo not given),max response,[1],3.52%
same,max response,[2],-10.8%
same,outcome,[3],inactive
same,outcome,[4],inactive
same,max response,[6],-1.29%
same,Potency,[5],inactive
Cc1cccc(-c2[nH]c(Cc3cccc(C(N)=O)c3)nc2-c2ccc3nccnc3c2)n1,max response,[1],4.2%
same,outcome,[2],inactive
same,outcome,[3],inactive
same,max response,[4],-5.51%
same,Potency,[5],inactive
same,outcome,[7],inactive
Nc1nc2c(ncn2[C@@H]2O[C@@H]3COP(=O)(O)O[C@H]3[C@H]2O)c(=O)[nH]1,max response,[1],-1.98%
same,max response,[2],-4.75%
same,outcome,[3],inactive
same,outcome,[4],inactive
same,Potency,[5],inactive
O=C(O[C@H]1[C@@H]2C=CO[C@@H](O[C@@H]3O[C@H](CO)[C@@H](O)[C@H](O)[C@H]3O)[C@@H]2[C@@]2(CO)O[C@@H]12)c1ccccc1,max response,[1],-3.06%
same,max response,[2],-2.12%
same,outcome,[3],inactive
same,outcome,[4],inactive
same,max response,[6],-6.96%
same,Potency,[5],inactive
O=C(Nc1nc2ccccc2n1CCc1ccccc1)c1ccccc1,max response,[1],1.35%
same,max response,[2],-110%
same,outcome,[3],inactive
same,max response,[4],5.59%
same,max response,[6],-1.28%
same,Potency,[5],inactive
CC[C@]12C=CCN3CC[C@@]4(c5cc([C@@]6(C(=O)OC)C[C@H]7C[C@@H](C(C)(F)F)CN(Cc8c6[nH]c6ccccc86)C7)c(OC)cc5N(C)[C@H]4[C@@](O)(C(=O)OC)[C@@H]1OC(C)=O)[C@@H]32,Potency,[1],485 nM (active)
same,Potency,[2],172 nM (active)
same,outcome,[3],inactive
same,Potency,[4],137 nM (active)
same,Potency,[5],inactive
CC1(C)CC[C@]2(C(=O)O[C@@H]3O[C@H](CO)[C@@H](O)[C@H](O)[C@H]3O)CC[C@]3(C)C(=CCC4[C@@]5(C)CC[C@H](O[C@@H]6O[C@H](C(=O)O)[C@@H](O)[C@H](O)[C@H]6O)[C@@](C)(CO)C5CC[C@]43C)C2C1 (stereo not given in full),max response,[1],1.86%
same,max response,[2],-6.82%
same,outcome,[3],inactive
same,max response,[4],-0.849%
same,max response,[6],-2.22%
same,outcome,[5],inactive [at 9.27 µM]
CCC1=CC2CN(C1)Cc1c([nH]c3ccccc13)[C@@](C(=O)OC)(c1cc3c(cc1OC)N(C)[C@H]1[C@@](O)(C(=O)OC)[C@H](OC(C)=O)[C@]4(CC)C=CCN5CC[C@]31[C@@H]54)C2 (stereo not given in full),Potency,[1],126 nM (active)
same,Potency,[2],100 nM (active)
same,outcome,[3],inactive
same,Potency,[4],35.5 nM (active)
same,Potency,[5],inactive
C=C(C(=O)OC)C1C(O)CC2(C)C(O)CCC(=O)C2C1O (stereo not given),max response,[1],-16.1%
same,max response,[2],-7.45%
same,outcome,[3],inactive
same,max response,[4],2.14%
same,max response,[6],3.84%
same,Potency,[5],inactive
C/C=C/c1ccc2c(c1)[C@@H](C)[C@H](c1ccc(O)cc1)O2,max response,[1],-3.63%
same,max response,[2],1.71%
same,outcome,[3],inactive
same,max response,[4],-2.15%
same,max response,[6],3.14%
same,Potency,[5],inactive
C/C=C/C=C/C(O)=C1\C(=O)[C@]2(C)C3C(C(=O)CC/C=C/C)=C(O)C4(C)C1[C@]1(C)O[C@@]4(O)[C@@]3(C)O[C@@]12O,max response,[1],-4.26%
same,max response,[2],-0.736%
same,outcome,[3],inactive
same,max response,[4],8.54%
same,max response,[6],1.07%
same,Potency,[5],inactive
Cc1cc(C(=O)Nc2cccc(C(=O)Nc3cccc(C(F)(F)F)c3)c2)on1,max response,[1],4.99%
same,max response,[2],2.99%
same,outcome,[3],inactive
same,max response,[4],-0.787%
same,max response,[6],-17%
same,Potency,[5],inactive
O=C(N/N=C/c1ccc(O)c(O)c1)c1cc2ccccc2cc1O,max response,[1],-27.6%
same,outcome,[2],inactive
same,max response,[3],-0.414%
same,max response,[4],7.95%
same,outcome,[7],inactive [at 17.4 µM]
CC(=O)O[C@@H]1[C@H](O[C@@H]2O[C@@H](CO)[C@H](O)[C@H]2O)[C@@H](O[C@@H]2O[C@@H](C)[C@H](O[C@@H]3OC[C@@H](O)[C@H](O)[C@H]3O)[C@@H](O)[C@H]2O)[C@H](OC(=O)[C@]23CCC(C)(C)C[C@H]2C2=CCC4[C@@]5(C)CC[C@H](O[C@@H]6O[C@H](C(=O)O)[C@@H](O)[C@H](O)[C@H]6O[C@@H]6O[C@H](CO)[C@H](O)[C@H](O)[C@H]6O)[C@@](C)(C=O)C5CC[C@@]4(C)[C@]2(C)CC3)O[C@@H]1C (stereo not given in full),outcome,[1],inactive
same,max response,[2],-1.69%
same,outcome,[3],inactive
same,max response,[4],5.7%
same,max response,[6],4.82%
same,outcome,[5],inactive [at 9.27 µM]
O=C1C=CC2OC(c3ccccc3)C(O)C2O1 (stereo not given),max response,[1],-15.8%
same,Potency,[2],23100 nM (active)
same,outcome,[3],inactive
same,max response,[4],-14.2%
same,Potency,[5],inactive
c1ccc(-c2csc(N3CCOCC3)n2)cc1,max response,[1],1.19%
same,outcome,[2],inactive
same,max response,[3],-7.34%
same,max response,[4],8.26%
same,outcome,[7],inactive
